# Measured values: ChEMBL document CHEMBL1961873, “Compounds: GSK PKIS; Assays: Nanosyn kinase panel” (2012)
# Experiments:
# [1] = target: Casein kinase I isoform gamma-2 (Homo sapiens) (UniProt P78368); conditions: at 1 µM
# [2] = target: Casein kinase I isoform gamma-3 (Homo sapiens) (UniProt Q9Y6M4); conditions: at 0.1 µM
# [3] = target: Casein kinase I isoform gamma-3 (Homo sapiens) (UniProt Q9Y6M4); conditions: at 1 µM
# [4] = target: Cyclin-dependent kinase 1 (Homo sapiens) (UniProt P06493); conditions: at 0.1 µM
# [5] = target: Cyclin-dependent kinase 1 (Homo sapiens) (UniProt P06493); conditions: at 1 µM
# [6] = target: Cyclin-dependent kinase 2 (Homo sapiens) (UniProt P24941); conditions: at 0.1 µM
# [7] = target: Cyclin-dependent kinase 2 (Homo sapiens) (UniProt P24941); conditions: at 1 µM
# [8] = target: Cyclin-dependent kinase 2 (Homo sapiens) (UniProt P24941); conditions: at 0.1 µM; remark: listed apart in the source
# [9] = target: Cyclin-dependent kinase 2 (Homo sapiens) (UniProt P24941); conditions: at 1 µM; remark: listed apart in the source
# [10] = target: T1, CDK3/Cyclin E (Homo sapiens) (UniProt P24864+Q00526); conditions: at 0.1 µM
# [11] = target: T1, CDK3/Cyclin E (Homo sapiens); conditions: at 1 µM
# [12] = target: Cyclin-dependent kinase 4 (Homo sapiens) (UniProt P11802); conditions: at 0.1 µM
# [13] = target: Cyclin-dependent kinase 4 (Homo sapiens) (UniProt P11802); conditions: at 1 µM
# [14] = target: Cyclin-dependent kinase 5 (Homo sapiens) (UniProt Q00535); conditions: at 0.1 µM
# [15] = target: Cyclin-dependent kinase 5 (Homo sapiens) (UniProt Q00535); conditions: at 1 µM
# [16] = target: Cyclin-dependent kinase 6 (Homo sapiens) (UniProt Q00534); conditions: at 0.1 µM
# [17] = target: Cyclin-dependent kinase 6 (Homo sapiens) (UniProt Q00534); conditions: at 1 µM
# [18] = target: Dual specificity protein kinase CLK2 (Homo sapiens) (UniProt P49760); conditions: at 0.1 µM
# [19] = target: Dual specificity protein kinase CLK2 (Homo sapiens) (UniProt P49760); conditions: at 1 µM
# [20] = target: Dual specificity protein kinase CLK3 (Homo sapiens) (UniProt P49761); conditions: at 0.1 µM
# Sequence of Dual specificity protein kinase CLK3 (Homo sapiens) (P49761 whole entry, looked up): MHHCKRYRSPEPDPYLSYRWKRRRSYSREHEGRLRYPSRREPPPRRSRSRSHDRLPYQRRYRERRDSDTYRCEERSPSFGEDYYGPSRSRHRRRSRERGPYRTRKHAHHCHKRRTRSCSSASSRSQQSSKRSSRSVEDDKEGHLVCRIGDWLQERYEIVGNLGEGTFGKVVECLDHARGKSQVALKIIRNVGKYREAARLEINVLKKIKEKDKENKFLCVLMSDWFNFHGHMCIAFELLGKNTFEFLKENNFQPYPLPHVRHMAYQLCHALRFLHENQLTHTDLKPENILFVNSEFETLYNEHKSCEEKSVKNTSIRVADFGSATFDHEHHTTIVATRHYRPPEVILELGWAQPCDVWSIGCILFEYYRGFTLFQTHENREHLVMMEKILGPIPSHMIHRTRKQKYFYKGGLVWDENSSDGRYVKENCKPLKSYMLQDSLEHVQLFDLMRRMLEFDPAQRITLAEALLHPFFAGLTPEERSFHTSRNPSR
# Sequence of Dual specificity protein kinase CLK2 (Homo sapiens) (P49760 whole entry, looked up): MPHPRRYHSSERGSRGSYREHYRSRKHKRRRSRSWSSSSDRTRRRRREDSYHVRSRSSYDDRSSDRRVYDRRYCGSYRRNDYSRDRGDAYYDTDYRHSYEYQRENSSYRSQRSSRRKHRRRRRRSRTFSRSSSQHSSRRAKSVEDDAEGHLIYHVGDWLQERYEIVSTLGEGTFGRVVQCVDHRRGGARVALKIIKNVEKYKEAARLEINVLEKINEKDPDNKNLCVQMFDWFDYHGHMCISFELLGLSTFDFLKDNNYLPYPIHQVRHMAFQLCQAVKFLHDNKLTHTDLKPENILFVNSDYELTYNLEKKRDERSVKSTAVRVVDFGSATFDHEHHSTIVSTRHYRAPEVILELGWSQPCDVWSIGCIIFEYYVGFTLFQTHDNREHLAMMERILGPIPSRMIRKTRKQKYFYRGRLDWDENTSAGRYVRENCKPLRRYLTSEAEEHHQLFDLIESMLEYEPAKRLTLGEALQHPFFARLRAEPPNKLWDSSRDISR
# Sequence of Cyclin-dependent kinase 6 (Homo sapiens) (Q00534 whole entry): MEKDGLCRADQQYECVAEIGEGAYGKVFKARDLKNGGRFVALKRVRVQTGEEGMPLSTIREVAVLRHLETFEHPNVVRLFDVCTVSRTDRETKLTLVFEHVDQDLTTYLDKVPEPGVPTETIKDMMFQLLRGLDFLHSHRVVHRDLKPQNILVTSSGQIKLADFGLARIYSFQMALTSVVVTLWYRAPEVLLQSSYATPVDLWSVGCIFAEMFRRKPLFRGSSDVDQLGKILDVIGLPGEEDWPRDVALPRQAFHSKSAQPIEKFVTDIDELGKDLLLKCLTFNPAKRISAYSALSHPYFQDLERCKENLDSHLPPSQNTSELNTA
# Sequence of Cyclin-dependent kinase 4 (Homo sapiens) (P11802 whole entry): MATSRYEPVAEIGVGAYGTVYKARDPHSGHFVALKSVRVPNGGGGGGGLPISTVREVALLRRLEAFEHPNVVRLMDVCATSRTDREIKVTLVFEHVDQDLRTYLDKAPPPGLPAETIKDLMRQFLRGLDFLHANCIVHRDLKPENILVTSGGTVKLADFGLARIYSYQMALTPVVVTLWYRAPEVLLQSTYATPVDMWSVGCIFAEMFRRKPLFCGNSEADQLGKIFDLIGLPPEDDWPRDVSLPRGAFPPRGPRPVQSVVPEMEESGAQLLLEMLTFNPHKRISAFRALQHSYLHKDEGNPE
# Sequence of Cyclin-dependent kinase 5 (Homo sapiens) (Q00535 whole entry, looked up): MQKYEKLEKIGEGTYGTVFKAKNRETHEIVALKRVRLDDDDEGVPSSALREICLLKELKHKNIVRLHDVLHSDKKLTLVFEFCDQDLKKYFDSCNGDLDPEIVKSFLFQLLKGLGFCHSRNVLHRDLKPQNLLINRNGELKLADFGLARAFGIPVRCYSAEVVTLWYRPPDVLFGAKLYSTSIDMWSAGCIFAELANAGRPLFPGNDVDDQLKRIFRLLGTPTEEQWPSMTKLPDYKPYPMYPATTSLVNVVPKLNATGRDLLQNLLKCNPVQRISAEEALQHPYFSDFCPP
# Sequence of Casein kinase I isoform gamma-3 (Homo sapiens) (Q9Y6M4 whole entry, looked up, canonical isoform): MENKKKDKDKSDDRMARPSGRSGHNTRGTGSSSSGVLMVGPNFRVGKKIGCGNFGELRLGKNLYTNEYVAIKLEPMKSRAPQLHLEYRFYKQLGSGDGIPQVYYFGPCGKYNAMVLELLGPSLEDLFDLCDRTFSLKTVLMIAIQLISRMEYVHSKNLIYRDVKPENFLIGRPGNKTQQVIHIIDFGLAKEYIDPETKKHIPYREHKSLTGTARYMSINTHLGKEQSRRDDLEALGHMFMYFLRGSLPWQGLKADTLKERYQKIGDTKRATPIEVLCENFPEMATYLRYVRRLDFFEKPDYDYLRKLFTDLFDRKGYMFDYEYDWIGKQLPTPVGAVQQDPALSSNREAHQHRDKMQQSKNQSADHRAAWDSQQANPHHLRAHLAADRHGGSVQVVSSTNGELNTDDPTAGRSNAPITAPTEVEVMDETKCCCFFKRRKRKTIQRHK
# Sequence of Cyclin-dependent kinase 1 (Homo sapiens) (P06493 whole entry, looked up): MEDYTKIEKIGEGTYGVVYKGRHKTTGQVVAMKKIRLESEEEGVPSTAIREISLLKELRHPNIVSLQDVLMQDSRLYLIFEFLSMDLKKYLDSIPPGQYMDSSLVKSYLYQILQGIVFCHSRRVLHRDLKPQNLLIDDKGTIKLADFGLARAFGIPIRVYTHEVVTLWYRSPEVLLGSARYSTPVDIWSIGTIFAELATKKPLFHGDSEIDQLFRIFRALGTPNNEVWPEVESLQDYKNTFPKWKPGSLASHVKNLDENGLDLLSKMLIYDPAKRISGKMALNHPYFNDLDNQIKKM
# Sequence of Casein kinase I isoform gamma-2 (Homo sapiens) (P78368 whole entry, looked up, canonical isoform): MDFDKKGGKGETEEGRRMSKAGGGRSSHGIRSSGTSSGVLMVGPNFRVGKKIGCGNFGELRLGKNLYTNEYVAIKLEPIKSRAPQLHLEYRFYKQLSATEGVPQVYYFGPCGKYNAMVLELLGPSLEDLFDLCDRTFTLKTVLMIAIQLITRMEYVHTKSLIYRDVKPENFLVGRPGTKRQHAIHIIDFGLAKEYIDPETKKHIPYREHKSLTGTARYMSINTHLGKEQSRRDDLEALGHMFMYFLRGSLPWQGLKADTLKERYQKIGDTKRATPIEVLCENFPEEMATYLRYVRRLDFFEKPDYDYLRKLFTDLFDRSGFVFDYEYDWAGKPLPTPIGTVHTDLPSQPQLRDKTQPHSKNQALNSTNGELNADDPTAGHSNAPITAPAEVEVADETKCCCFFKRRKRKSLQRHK
# T1 sequence (P24864 whole entry, looked up): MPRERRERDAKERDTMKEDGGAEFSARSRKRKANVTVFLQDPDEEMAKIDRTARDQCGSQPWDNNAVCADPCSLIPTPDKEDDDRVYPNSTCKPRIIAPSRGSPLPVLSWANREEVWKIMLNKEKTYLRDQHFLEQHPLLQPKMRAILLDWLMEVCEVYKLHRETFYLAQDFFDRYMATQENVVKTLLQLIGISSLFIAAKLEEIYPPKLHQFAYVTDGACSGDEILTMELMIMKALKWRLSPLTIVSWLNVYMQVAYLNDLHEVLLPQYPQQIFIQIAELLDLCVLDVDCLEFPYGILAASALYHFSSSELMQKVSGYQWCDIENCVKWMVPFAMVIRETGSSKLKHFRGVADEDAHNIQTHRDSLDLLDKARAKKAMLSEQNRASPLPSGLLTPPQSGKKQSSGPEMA
# T1 sequence (Q00526 whole entry, looked up): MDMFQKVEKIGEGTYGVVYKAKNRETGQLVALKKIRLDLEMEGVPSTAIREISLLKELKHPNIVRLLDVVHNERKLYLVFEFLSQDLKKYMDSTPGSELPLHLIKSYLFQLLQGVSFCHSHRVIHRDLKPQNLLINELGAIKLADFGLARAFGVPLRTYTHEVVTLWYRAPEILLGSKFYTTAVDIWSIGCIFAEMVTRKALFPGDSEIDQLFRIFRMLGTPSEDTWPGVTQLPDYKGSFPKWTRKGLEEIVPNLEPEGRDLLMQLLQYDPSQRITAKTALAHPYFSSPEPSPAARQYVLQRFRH
SMILES,inhibition [1] [%],inhibition [2] [%],inhibition [3] [%],inhibition [4] [%],inhibition [5] [%],inhibition [6] [%],inhibition [7] [%],inhibition [8] [%],inhibition [9] [%],inhibition [10] [%],inhibition [11] [%],inhibition [12] [%],inhibition [13] [%],inhibition [14] [%],inhibition [15] [%],inhibition [16] [%],inhibition [17] [%],inhibition [18] [%],inhibition [19] [%],inhibition [20] [%]
Cc1ccc2c(-c3ccnc(Nc4ccc5c(c4)OCCO5)n3)c(-c3ccc(C(F)(F)F)cc3)nn2n1,1.66,1.42,1.29,1.21,2.01,-0.16,2.09,0.31,1.68,-0.58,-3.94,0.65,1.74,0.21,1.41,-0.74,-1.75,1.25,-0.4,1.41
Cc1cc(-c2ccccn2)cc(C)c1/C=C/c1cncc(-c2nn[nH]n2)c1,6.46,2.01,4.69,3.71,5.82,2.14,2.77,3.02,7.32,-2.85,-2.71,6.05,8.73,3.27,5.72,1.94,5.55,0.95,1.77,0.5
Cc1nc(-c2ccccc2)n2nc(NCCCN3CCOCC3)ncc12,2.19,1.6,1.78,1.76,2.4,2.24,2.48,2.24,4.68,-1.66,0.9,4.19,15.2,0.75,2.62,13.8,52.7,3.46,10.1,0.04
COc1cc2ncnc(Nc3ccc4c(cnn4Cc4ccccc4)c3)c2cc1OC,2.98,0.8,1.75,2.61,6.2,4.41,2.68,6.35,7.13,-0.7,-1.25,1.5,5.06,4.4,6.81,-3.86,-2.1,-0.74,0.84,1.15
Nc1nccc(C#Cc2cncnc2Nc2ccc(OCc3cccc(F)c3)c(Cl)c2)n1,3.89,3.42,3.02,0.61,2.58,1.73,1.37,3.74,5.25,1.09,0.78,3.03,4.61,1.09,1.9,3.61,2.5,2.79,14.2,1.85
COc1ccc(-c2nn3ncccc3c2-c2ccnc(Nc3cccc(C(F)(F)F)c3)n2)cc1,2.2,2.44,1.71,0.53,1.61,0.03,1.83,2.35,4.1,0.68,-2.93,1.42,3.64,0.07,1.77,-1.93,-0.66,0.06,-1.44,-0.4
C[C@@H](Oc1cc(-n2cnc3ccc(OCC4CCN(C)CC4)cc32)sc1C(N)=O)c1ccccc1C(F)(F)F,-3.37,-1.08,-3.59,2.12,3.02,-0.78,2.52,-0.93,0.83,-1.54,0.6,-1.73,1,0.01,3.08,-3.79,-1.66,1.74,9.73,-0.19
CCn1c(-c2nonc2N)nc2ccc(F)cc21,5.68,5.66,3.59,0.74,1.27,1.3,7.59,3.91,5.8,3.47,-3.51,1.9,2.11,0.58,0.39,1.33,2.18,2.5,0.59,2.12
O=C(Nc1ccc(Oc2ccc3[nH]c(NC(=O)c4ccco4)nc3c2)cc1)Nc1cc(C(F)(F)F)ccc1F,-2.38,-2.82,-2.32,-5.04,-3.69,-3.1,3.18,-4.34,-4,-0.43,0.77,-4.32,-2.74,-4.37,-4.57,-1.5,-3.48,0.35,0.71,-3.23
c1ccc(Cc2nc3ccc(Nc4ncnc5ccccc45)cc3[nH]2)cc1,8.66,3.41,5.53,3.12,4.29,2.89,7.78,6.18,8.1,4.46,1.71,4.29,5.27,3.52,5.74,6.78,8.79,1.26,2,2.76
FC(F)(F)c1ccc(-c2nn3ncccc3c2-c2ccnc(Nc3ccc4c(c3)OCCO4)n2)cc1,0.81,0.18,1.72,5.01,4.37,1.49,-1.87,5.4,5.36,7.17,4.1,5.36,5.52,5.49,3.8,3.25,3.58,2.1,2.93,5.98
N#Cc1cccc(Nc2nccc(-c3cnn4ncccc34)n2)c1,41.4,8.75,43,83.8,89.2,89.8,121,82.3,87.2,76.7,99.9,71,83.7,80.3,87,61.9,84,98.9,96.9,56.7
Oc1cccc(-c2nc(-c3ccccc3)[nH]c2-c2ccncc2)c1,2.78,2.62,2.68,0.66,2.64,1.15,-1.31,5.08,6.33,4.62,-2,2.45,5.74,0.71,3.06,-1.44,6.21,1.81,4.52,1.66
ON=C1CCc2cc(-c3nc(C4CCNCC4)[nH]c3-c3ccncc3)ccc21,1.04,1.01,0.07,0.23,2.04,0.63,-0.53,1.2,2.51,2.27,0.13,0.69,2.19,0.57,1.42,-5.1,-0.84,2.05,-0.07,-0.6
